# Test results as given in PubChem BioAssay AID540326 (Broad Institute, 2011).
# The list shows a part of the results. Activity calls are given as the source filed them.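 The calls were made as follows: active = quenching, a falling signal, with AC50 below a set limit tied to the top valid dose (actives reach about 32 µM in these data); inconclusive = no clear call, values can overlap the other calls; inactive = rising signal, and the rest.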
# Assay: compounds quenching DiI signal without cells – biochemical, cherry-pick samples, plate reader fluorescence, artefact control for SR-BI HDL uptake inhibitor project, dose response (AID 540326)
# Details: cell-free DiI-HDL fluorescence quenching, 30 min; series mostly up to 35 µM
structure (smiles),measurement,value
CC(=O)OC1C2(CC3N4C(=O)C5(CO)SSC4(CC31O)C(=O)N5C)OC(C)C(C)(C)C2=O (stereo unspecified),outcome,inactive
